# Screens (PubChem BioAssay)
# Hits are enriched below; roughly 3.6% of the tested compounds scored in any of these assays.
# DUSP3 inh: DUSP3 (human) phosphatase inhibition; P51452; recombinant VHR phosphatase, pNPP absorbance; inhibition, % at 13.3 µM; 0.52% of 290,000 active; AID 1654; in the data active means inhibition above about 50%
# Target sequence (P51452 whole entry, looked up): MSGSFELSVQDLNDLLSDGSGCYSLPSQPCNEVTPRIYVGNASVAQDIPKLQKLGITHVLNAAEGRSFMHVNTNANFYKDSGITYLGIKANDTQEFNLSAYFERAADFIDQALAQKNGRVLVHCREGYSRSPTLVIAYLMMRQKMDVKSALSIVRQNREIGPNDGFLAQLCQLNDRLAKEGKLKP
# Mtb bLac sens: beta-lactam sensitization of Mtb H37Rv. M. tuberculosis H37Rv growth with meropenem, percent inhibition. 0.27% of 330,000 active. inhibition, % at 25 µM. AID 434955; call rule not given here;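 further: growth measured after seven days incubation then overnight dye step; 0% = bacteria only wells and 100% = bacteria with antibiotic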
# Mtb hypoxia inh: inhibitors of hypoxia-regulated fluorescent reporter in Mycobacterium tuberculosis; M. tuberculosis hypoxia-regulated fluorescent reporter, fluorescence; AID 1159583; 0.1% of 300,000 active; fluorescence inhibition, % (concentration not given with the values); in the data active means fluorescence inhibition mostly above about 23%, no sharp cut-off; inactive means mostly below about 17%
# Mtb FBA inh: Mtb fructose-bisphosphate aldolase inhibition. 2.3% of 360,000 active. inhibition, % at 1 µM. purified M. tuberculosis FBA, fluorescence read-out. P9WQA3; in the data active means inhibition above about 27%;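 further: 0% = vehicle and 100% = reference inhibitor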
# Target sequence (P9WQA3 whole entry, looked up): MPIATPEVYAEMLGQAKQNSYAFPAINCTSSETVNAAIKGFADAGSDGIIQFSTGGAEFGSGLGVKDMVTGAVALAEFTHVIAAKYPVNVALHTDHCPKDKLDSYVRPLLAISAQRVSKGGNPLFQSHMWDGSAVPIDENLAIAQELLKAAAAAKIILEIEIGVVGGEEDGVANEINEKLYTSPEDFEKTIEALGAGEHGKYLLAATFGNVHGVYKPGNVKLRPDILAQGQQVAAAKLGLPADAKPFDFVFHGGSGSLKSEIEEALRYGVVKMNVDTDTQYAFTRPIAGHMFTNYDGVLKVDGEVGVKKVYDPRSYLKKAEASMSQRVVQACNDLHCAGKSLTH
# GDH-TPI counter: GDH-TPI coupled enzyme inhibition counter-screen; 1.2% of 360,000 active; inhibition, % at 4.8 µM; AID 588335; GDH-TPI coupled enzyme counterscreen, NADH absorbance; in the data active means inhibition above about 30%;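 further: 0% = DMSO wells and 100% = wells lacking the enzyme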
# Active calls of the source: *; · = no result given; + = active, no number.
SMILES,DUSP3 inh,Mtb bLac sens,Mtb hypoxia inh,Mtb FBA inh,GDH-TPI counter
O=C(Cc1ccc(F)cc1)Nc1ccc(Cl)cn1,60*,-6,19,1,-2
OC(COC1CCCCC1)CN1CCCCC1 (configuration not stated),56*,-12,4,2,3
CN1CCc2c(sc3nc(SCC(=O)N4CCOCC4)n(-c4ccc(Cl)cc4)c(=O)c23)C1,9,2,-1,25,51*
CCOC(=O)C1C2COc3ccc(Br)cc3C2N2C(=O)N(c3ccc(F)cc3)C(=O)[C@]12C (some centres not stated),·,·,19,·,·
N#Cc1c(SCC(=O)Nc2ccc(Cl)cc2Cl)sc2c(O)cc(=O)[nH]c12,-3,-4,-9,1,33*
COc1cccc(-c2c(C(=O)NN=Cc3sccc3C)nnn2-c2nonc2N)c1,·,·,5,·,·
Oc1c(Br)cc(Br)cc1C=Nc1nc2c(s1)CCCC2,·,·,-3,·,·
O=C(N/N=C/C=C/c1ccco1)/C(=C/c1ccccc1)NC(=O)c1ccccc1,28,1,·,0,37*
CCOc1cc(/C=N/Nc2nc3ccccc3[nH]2)cc(Br)c1OCC(=O)N(C)C,26,9,·,3,34*
Cc1cc(=O)oc2c3c(cc(OCC(=O)Nc4ccc(CCO)cc4)c12)OC(C)(C)CC3,16,6,·,157*,22
COC(=O)c1c(C(=O)OC)c2c(-c3ccccc3)cc3cccc1n32,·,·,·,121*,15
Cc1cc(C(=O)OCCO)c(C#N)c(N)n1,17,-6,21,143*,12
COc1ccc(C=C2C(=O)NC(=S)NC2=O)cc1OC,·,·,6,-4,14
CN(C)c1ccc(/C=[N+](\[O-])C(C)(C)C=NO)cc1,·,·,0,·,·
O=C(CC(=O)c1ccccc1O)c1cccc(F)c1,25,98,·,4,11
COc1ccc(C=Nn2c(=O)[nH]c3c([nH]c4ccc(C)cc43)c2=O)cc1CN1CCOCC1,·,·,10,·,·
O=C1C(=O)N(c2ccc(O)cc2)C(c2ccccc2[N+](=O)[O-])/C1=C(\O)c1ccccc1 (configuration not stated),9,0,10,-5,36*
COc1ccc(C2CC(=O)C=C(c3ccc4c(c3)sc3ccccc34)C2)cc1 (configuration not stated),·,·,13,·,·
O=C(N/N=C/c1ccc(O)cc1O)C(=O)N/N=C/c1ccc(O)cc1O,-24,3,·,-3,41*
O=c1c(-c2nc3ccccc3s2)cccn1Cc1ccccc1,23,3,16,194*,21
COc1cc(C=O)ccc1O,·,·,·,-1,58*
CC(OC(=O)c1nn(C(C)C)c(=O)c2ccccc12)C(=O)Nc1ncc(Cl)cc1Cl (configuration not stated),60*,-5,7,-3,-4
CCN(CC)Cc1c[nH]c2ccccc12,11,-1,·,1,12
CC(O)C1CCC2C3CCC4CC(O)CC[C@]4(C)C3C(=NO)C[C@]12C (some centres not stated),·,·,20,·,·
C#CCNC(=O)C1=CC(c2ccc(C(F)(F)F)cc2)CC(OCCCCO)O1 (configuration not stated),·,·,9,·,·
SMILES,DUSP3 inh,Mtb bLac sens,Mtb hypoxia inh,Mtb FBA inh,GDH-TPI counter
CC(=O)ON=C(c1nonc1N)N1CCN(c2ccc([N+](=O)[O-])cc2Cl)CC1,·,·,-2,·,·
O=C(CC(=O)c1c(F)cccc1Cl)c1ccccc1O,7,86,-4,10,33*
CCOC(=O)C1C2COc3cc(OC)ccc3C2N2C(=O)N(c3ccc(C)cc3)C(=O)[C@]12C (some centres not stated),·,·,11,·,·
Cc1nc(C(F)(F)F)c(C(=O)NN=C(N)c2cccnc2)s1,·,·,6,·,·
Cc1cccc(-c2cc3nc(-c4ccccc4)cc(N4CCC5(CC4)OCCO5)n3n2)c1,0,47,·,25,7
CCCS(=O)(=O)n1nc(-c2ccccc2)cc1N,54*,4,1,1,-6
COc1ccc(N2C(=O)CS/C2=N\C(=S)Nc2ccccc2)cc1,-4,-5,·,0,37*
CC(=O)N(C)c1ccc(N=Nc2ccc3ncccc3c2)cc1,·,·,6,4,56*
CCOC(=O)c1cc(-c2ccc(/C=C3/C(=O)NC(=O)C(C#N)=C3C)o2)ccc1Cl,14,5,16,2,35*
COc1ccc(C=NNC2=NS(=O)(=O)c3ccccc32)cc1OC(C)=O,·,·,13,·,·
CC(NC(=O)c1ccccc1N)c1ccccc1 (configuration not stated),21,5,14,47*,-5
CCOc1cc(C=O)ccc1O,·,-2,·,1,31
c1ccc(-c2ccc(C3=Nn4c(nnc4-c4cc(-c5ccccc5)n[nH]4)SC3)cc2)cc1,14,0,22,-3,44*
CCCCNC(=O)CCC(=O)Nc1ccc2nc(N3CCN(C)CC3)cc(C)c2c1,8,3,-11,23,3
O=C(NN=Cc1cc([N+](=O)[O-])cc(Br)c1O)C12CC3CCC(CC(C3)C1)C2,·,·,8,·,·
O=C(O)c1cc(NN=Nc2cccc([N+](=O)[O-])c2)cc([N+](=O)[O-])c1,10,-7,4,-2,24
CCCNC(=O)C12CCC(C)(c3nc4cc(C)c(C)cc4nc31)C2(C)C (configuration not stated),7,-1,15,2,55*
COc1cccc(-c2nnc(NC(=O)c3ccco3)s2)c1,12,-2,-4,7,41*
Cc1c(NC(=O)c2cc3c(s2)-c2ccccc2OC3)cccc1[N+](=O)[O-],-9,-3,11,0,36*
CCOc1cc(/C=N/n2c(C)nnc2C)ccc1O,20,-9,·,3,40*
CCCn1c(C(CO)Nc2nc(C)cs2)nc2ccccc21 (configuration not stated),59*,-2,16,2,0
C=CCn1c(N)c(C(=O)Nc2cccc(C)c2)c2nc3ccccc3nc21,-5,15,8,8,22
Nc1ncc([N+](=O)[O-])cc1Br,-3,-5,5,0,52*
CCCC(=O)Nc1cccc(Oc2ccc3c(c2)C(=O)NC3=O)c1,14,-2,18,1,9
CC(=O)c1ccc(-c2ccc(/C=C(/Sc3n[nH]c(C)n3)C(=O)O)o2)cc1,13,23,2,-17,39*
SMILES,DUSP3 inh,Mtb bLac sens,Mtb hypoxia inh,Mtb FBA inh,GDH-TPI counter
COC(=O)c1nn(-c2ccc3c(c2)CCN3C(C)=O)cc1O,6,0,5,195*,19
Cc1cccn2c(=O)c3cc(C(=O)N4CCC5(CC4)OCCO5)n(C)c3nc12,20,-1,-90,6,4
Cc1ccccc1OCc1nnc(SCC(=O)Nc2ccc3c(c2)oc2ccccc23)n1C,-9,84,4,0,-4
CCOc1ccc(CC(=O)Nc2nccs2)cc1,22,-2,0,10,5
CCN(CC)c1ccc(N=Cc2c(O)n(-c3ccccc3C)c(=O)[nH]c2=O)cc1,10,4,-4,-3,31
CCn1c(O)c(N=Nc2ccc(Cl)c(C(=O)O)c2)c2ccccc21,11,-6,6,-19,35*
CCn1c(SCC(=O)NCc2ccccc2)nc2nc3c(cc2c1=O)CCCC3,53*,-3,4,0,3
CCCCNC(=O)C1CCCN1S(=O)(=O)c1cccc2cccnc12 (configuration not stated),·,·,8,·,·
